From PubChem BioAssay (Tox21)
Several values for one entry are separate records, joined by “and”; a condition that tells them apart may be missing. Identical values can stand only once. More than one record can exist for a structure, and the calls need not agree. Activity calls are given as the source filed them. Entries that show only a call come without a potency. Unless noted, calls come from the whole dose curve; as a rule, active = well fitted curve in the direction sought with a large enough effect in the repeat runs; inconclusive = weak or mixed curves; inactive = no such curve, though single readings can be large; an effect the other way counts as inactive or inconclusive.

How the values were obtained:
[1] = qHTS assay to identify small molecule antagonists of the thyroid receptor (TR) signaling pathway (AID 743065); note: nearly all actives have a fitted effect of over 55% in size; note: potency is the fitted concentration of half-maximal effect
In short: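 GH3.TRE-Luc rat pituitary cells carrying two TR response elements driving luciferase were plated for 4 h, given compound plus 1 nM T3 (final), and incubated 23.5 h at 37 C. ONE-Glo luminescence measured reporter inhibition; CellTiter-Fluor fluorescence tracked cytotoxicity.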

[2] = test system: thyroid hormone receptor (rat, GH3 cells); experiment: qHTS assay to identify small molecule agonists of the thyroid receptor (TR) signaling pathway (AID 743066; calls by dose curve)
[3] = molecular target: Estrogen receptor (Homo sapiens) (UniProt P03372); experiment: qHTS assay to identify small molecule antagonists of the estrogen receptor alpha (ER-alpha) signaling pathway (AID 743069; active = well fitted curve in the direction sought with a large enough effect in the signal ratio in the repeat runs, not every such curve was filed as active; inconclusive = weak or mixed curves, or effect the other way; inactive = no such curve, though single readings can be large or run the other way; the % refers to the signal ratio)
Chain of Estrogen receptor (Homo sapiens) (P03372 whole entry, looked up): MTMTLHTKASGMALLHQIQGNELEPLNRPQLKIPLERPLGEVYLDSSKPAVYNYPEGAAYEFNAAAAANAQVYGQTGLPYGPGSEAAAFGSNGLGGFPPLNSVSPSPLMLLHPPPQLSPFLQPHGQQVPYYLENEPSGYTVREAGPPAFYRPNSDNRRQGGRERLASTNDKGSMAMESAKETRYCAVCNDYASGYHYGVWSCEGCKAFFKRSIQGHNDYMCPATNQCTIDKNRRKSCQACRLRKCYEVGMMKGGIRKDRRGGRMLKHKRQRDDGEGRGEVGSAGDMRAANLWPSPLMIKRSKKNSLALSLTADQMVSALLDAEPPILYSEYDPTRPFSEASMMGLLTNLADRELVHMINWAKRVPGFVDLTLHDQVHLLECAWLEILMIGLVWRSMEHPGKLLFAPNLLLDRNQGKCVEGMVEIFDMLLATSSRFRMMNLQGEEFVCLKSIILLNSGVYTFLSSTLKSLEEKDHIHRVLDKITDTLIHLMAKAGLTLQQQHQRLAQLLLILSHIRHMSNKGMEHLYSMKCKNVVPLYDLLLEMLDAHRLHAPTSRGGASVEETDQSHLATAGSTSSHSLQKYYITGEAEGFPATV
In short: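 Estradiol-stimulated ER-alpha-UAS-bla HEK293 cells, 18 hr compound exposure at 37C. LiveBLAzer B/G substrate, 2 hr RT, fluorescence read.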

[4] = molecular target: Estrogen receptor (Homo sapiens) (UniProt P03372); experiment: qHTS assay to identify small molecule agonists of the estrogen receptor alpha (ER-alpha) signaling pathway (AID 743075; calls by dose curve;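 note: HEK293 GripTite cells with ER-alpha and UAS-driven beta-lactamase reporter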; note: potency is the fitted concentration of half-maximal effect)
[5] = molecular target: Estrogen receptor (Homo sapiens) (UniProt P03372); experiment: qHTS assay to identify small molecule agonists of the estrogen receptor alpha (ER-alpha) signaling pathway using the BG1 cell line (AID 743079); conditions: BG1Luc4E2 cells, ERE-luciferase agonist, 22 h; activation: at 70.3 µM (top of the series); note: nearly all actives have a fitted effect of over 20% in size; note: potency is the fitted concentration of half-maximal effect
[6] = qHTS assay to identify small molecule antagonists of the estrogen receptor alpha (ER-alpha) signaling pathway using the BG1 cell line (AID 743080; calls by dose curve;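 note: BG1 cells stimulated with 17beta-estradiol alongside compound; nearly all actives have a fitted effect of over 25% in size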)
In short: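 Seeding, 24 h rest, compound transfer from DMSO, 17beta-estradiol addition, 21.5 h incubation, CellTiter-Fluor (30 min, 37 C), then ONE-Glo (30 min, room temperature): this sequence was run on BG1-Luc-4E2 reporter cells.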

[7] = qHTS assay to identify small molecule antagonists of the estrogen receptor alpha (ER-alpha) signaling pathway using the BG1 cell line - cell viability counter screen (AID 743081);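 note: compound given together with 17beta-estradiol as the ER stimulus; nearly all actives have a fitted effect of over 45% in size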; note: potency is the fitted concentration of half-maximal effect
[8] = molecular target: Aromatase (Homo sapiens) (UniProt P11511); experiment: qHTS assay to identify aromatase inhibitors (AID 743083); note: nearly all actives have a fitted effect of over 55% in size; note: potency is the fitted concentration of half-maximal effect
Chain of Aromatase (Homo sapiens) (P11511 whole entry, looked up): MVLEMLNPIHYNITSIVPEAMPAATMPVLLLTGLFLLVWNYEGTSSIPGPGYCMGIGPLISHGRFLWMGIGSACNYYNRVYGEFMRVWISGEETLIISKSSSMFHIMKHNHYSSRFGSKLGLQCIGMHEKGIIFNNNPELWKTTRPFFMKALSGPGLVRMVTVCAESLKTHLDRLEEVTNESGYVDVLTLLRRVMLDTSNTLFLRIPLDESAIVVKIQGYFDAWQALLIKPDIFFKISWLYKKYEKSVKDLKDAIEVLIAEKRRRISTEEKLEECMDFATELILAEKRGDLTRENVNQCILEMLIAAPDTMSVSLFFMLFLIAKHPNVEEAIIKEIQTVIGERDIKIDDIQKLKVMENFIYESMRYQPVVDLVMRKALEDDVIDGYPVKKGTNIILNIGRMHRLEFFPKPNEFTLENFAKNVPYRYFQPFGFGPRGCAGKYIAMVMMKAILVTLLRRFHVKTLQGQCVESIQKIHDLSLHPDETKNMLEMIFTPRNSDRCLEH

[9] = qHTS assay to identify aromatase inhibitors - cell viability counter screen (AID 743084);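 note: cells stimulated with testosterone during compound exposure; nearly all actives have a fitted effect of over 55% in size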; note: potency is the fitted concentration of half-maximal effect
[10] = qHTS assay to identify small molecule antagonists of the estrogen receptor alpha (ER-alpha) signaling pathway - cell viability counter screen (AID 743074; calls by dose curve;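 note: HEK293 cells carrying ER-alpha-UAS-bla reporter stimulated with 17beta-estradiol; nearly all actives have a fitted effect of over 45% in size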; note: potency is the fitted concentration of half-maximal effect)

## C1COCO1
[1]
  Potency: inactive
[2]
  outcome: inactive
[3]
  Potency: inactive
[4]
  Potency: inactive
[5]
  Potency: inactive
[6]
  Potency: inactive
[7]
  Potency: inactive
[8]
  Potency: inactive
[9]
  Potency: inactive

## CC1(C)O[C@@H]2C[C@H]3[C@@H]4CCC5=CC(=O)C=C[C@]5(C)[C@H]4[C@@H](O)C[C@]3(C)[C@]2(C(=O)CO)O1
[1]
  Potency: inactive
[2]
  outcome: inactive
[3]
  Potency: inactive
[10]
  Potency: inactive
[4]
  Potency: inactive
[5]
  Potency: 0.596 µM (active)
[7]
  Potency: inactive
[8]
  Potency: inactive
[9]
  Potency: inactive

## CO[C@H]1C=CO[C@@]2(C)Oc3c(C)c(O)c4c(O)c(c5c(c4c3C2=O)=NC2(CCN(CC(C)C)CC2)N=5)NC(=O)/C(C)=C\C=C/[C@H](C)[C@H](O)[C@@H](C)[C@@H](O)[C@@H](C)[C@H](OC(C)=O)[C@@H]1C
[1]
  Potency: 29.8 µM (active)
[2]
  outcome: inactive
[3]
  Potency: inactive
[10]
  Potency: inactive
[4]
  Potency: inactive
[5]
  Potency: inactive
[7]
  Potency: 26.6 µM (active) and 53.3 µM (active)
[8]
  Potency: inactive
[9]
  Potency: 30 µM (active)

## CCCOCCOCCO
[1]
  Potency: inactive
[2]
  outcome: inactive
[10]
  Potency: inactive
[4]
  Potency: inactive
[5]
  Potency: inactive
[6]
  Potency: inactive
[7]
  Potency: inactive
[8]
  Potency: inactive
[9]
  Potency: inactive

## CC(=O)Nc1ccccc1C
[1]
  Potency: inactive
[2]
  outcome: inactive
[3]
  Potency: inactive
[4]
  Potency: inactive
[5]
  Potency: inactive
[6]
  Potency: inactive
[7]
  Potency: inactive
[8]
  Potency: inactive
[9]
  Potency: inactive

## CCC(C)(O)CCC=C(C)C (configuration not stated)
[1]
  Potency: inactive
[2]
  outcome: inactive
[3]
  Potency: inactive
[10]
  Potency: inactive
[4]
  Potency: inactive
[6]
  Potency: inactive
[7]
  Potency: inactive
[8]
  Potency: inactive
[9]
  Potency: inactive

## O=C(CCCN1CCC(O)(c2ccc(Br)cc2)CC1)c1ccc(F)cc1
[1]
  Potency: 10.1 µM (active)
[2]
  outcome: inactive
[10]
  Potency: inactive
[4]
  Potency: inactive
[5]
  Potency: inactive
[6]
  Potency: inactive
[7]
  Potency: inactive
[8]
  Potency: inactive
[9]
  Potency: inactive

## CO[Si](C)(OC)OC
[1]
  Potency: inactive
[2]
  outcome: inactive
[10]
  Potency: inactive
[4]
  Potency: inactive
[5]
  Potency: inactive
[6]
  Potency: inactive
[7]
  Potency: inactive
[8]
  Potency: inactive
[9]
  Potency: inactive

## Cc1cc(O)c(C(C)C)cc1Cl
[1]
  Potency: inactive
[2]
  outcome: inactive
[10]
  Potency: inactive and 49 µM (active)
[4]
  Potency: inactive
[5]
  Potency: inactive
[6]
  Potency: inactive
[7]
  Potency: inactive
[8]
  Potency: inactive
[9]
  Potency: inactive

## NC(=O)Nc1ccc(Cl)cc1
[1]
  Potency: inactive
[2]
  outcome: inactive
[3]
  Potency: inactive
[4]
  Potency: inactive
[5]
  Potency: inactive
[6]
  Potency: inactive
[7]
  Potency: inactive
[8]
  Potency: inactive
[9]
  Potency: inactive

## CC1=C(C=O)C(C)(C)CCC1
[1]
  Potency: inactive
[2]
  outcome: inactive
[10]
  Potency: inactive
[4]
  Potency: inactive
[5]
  Potency: inactive
[6]
  Potency: inactive
[7]
  Potency: inactive
[8]
  Potency: inactive
[9]
  Potency: inactive

## [O]=[Bi]
[1]
  activity, negative = inhibition: -1.71% [at 8.44 µM] (inactive)
[2]
  activation: -0.257% [at 8.08 µM] (inactive)
[3]
  activity, negative = inhibition: -6.92% [at 6.71 µM] (inactive)
[10]
  activity, negative = cytotoxicity: -18.5% [at 6.72 µM] (inactive)
[4]
  activation: -1.87% [at 6.71 µM] (inactive)
[6]
  activity change, negative = inhibition: 3.19% [at 8.47 µM] (inactive)
[7]
  activity change, negative = cytotoxicity: 0.603% [at 8.47 µM] (inactive)
[8]
  activity, negative = inhibition: 15.6% [at 8.47 µM] (inactive)
[9]
  activity change, negative = cytotoxicity: -5.72% [at 8.47 µM] (inactive)

## COC(OC)(C(=O)c1ccccc1)c1ccccc1
[1]
  Potency: inactive
[2]
  outcome: inactive
[3]
  Potency: inactive
[10]
  Potency: inactive
[4]
  Potency: 0.0123 µM [inconclusive] (active)
[5]
  Potency: 4.32 µM (active)
[7]
  Potency: inactive
[8]
  Potency: inactive
[9]
  Potency: inactive

## OCC1CC=CCC1 (configuration not stated)
[1]
  Potency: inactive
[2]
  outcome: inactive
[3]
  Potency: inactive
[10]
  Potency: inactive
[4]
  Potency: inactive
[5]
  Potency: inactive
[6]
  Potency: inactive
[7]
  Potency: inactive
[8]
  Potency: inactive
[9]
  Potency: inactive

## O=C1NCCN1
[1]
  Potency: inactive
[2]
  outcome: inactive
[3]
  Potency: inactive
[10]
  Potency: inactive
[4]
  Potency: inactive
[5]
  Potency: inactive
[6]
  Potency: inactive
[7]
  Potency: inactive
[8]
  Potency: inactive
[9]
  Potency: inactive

## Cc1cc(C(=C2C=CC(=Nc3ccc(S(=O)(=O)O)cc3S(=O)(=O)O)C=C2)c2ccc(Nc3ccc(S(=O)(=O)O)cc3)cc2)ccc1N
[1]
  Potency: inactive
[2]
  outcome: inactive
[3]
  Potency: inactive
[10]
  Potency: inactive
[4]
  Potency: inactive
[5]
  Potency: inactive
[6]
  Potency: inactive
[7]
  Potency: inactive
[8]
  Potency: inactive
[9]
  Potency: inactive

## Nc1ccc(S(=O)(=O)O)c(N)c1
[1]
  Potency: inactive
[2]
  outcome: inactive
[10]
  Potency: inactive
[4]
  Potency: inactive
[5]
  Potency: inactive
[6]
  Potency: inactive
[7]
  Potency: inactive
[8]
  Potency: inactive
[9]
  Potency: inactive

## Nc1ccc(Cl)cc1[N+](=O)[O-]
[1]
  Potency: inactive
[2]
  outcome: inactive
[3]
  Potency: inactive
[10]
  Potency: inactive
[4]
  Potency: inactive
[6]
  Potency: inactive
[7]
  Potency: inactive
[9]
  Potency: inactive

## CCCCCCCCCCCC[N+](C)(C)CCCS(=O)(=O)[O-]
[1]
  Potency: 24.6 µM (active)
[2]
  outcome: inactive
[10]
  Potency: 49.6 µM (active)
[4]
  Potency: inactive
[5]
  Potency: inactive
[6]
  Potency: inactive
[7]
  Potency: inactive
[8]
  Potency: inactive
[9]
  Potency: inactive

## CC1=CC(O)CC(C)(C)C1 (configuration not stated)
[1]
  Potency: inactive
[2]
  outcome: inactive
[3]
  Potency: inactive
[10]
  Potency: inactive
[4]
  Potency: inactive
[5]
  Potency: inactive
[6]
  Potency: inactive
[7]
  Potency: inactive
[8]
  Potency: inactive
[9]
  Potency: inactive

## COC(=O)[C@@H]1CC2=CC(=O)CC[C@]2(C)[C@@]23O[C@@H]2C[C@@]2(C)[C@@H](CC[C@@]24CCC(=O)O4)[C@H]13
[1]
  Potency: inactive
[2]
  outcome: inactive
[10]
  Potency: inactive
[4]
  Potency: inactive
[5]
  Potency: inactive
[6]
  Potency: inactive
[7]
  Potency: inactive
[8]
  Potency: inactive
[9]
  Potency: inactive

## c1ccc(COCc2ccccc2)cc1
[1]
  Potency: inactive
[2]
  outcome: inactive
[10]
  Potency: inactive
[4]
  Potency: inactive
[5]
  Potency: inactive
[6]
  Potency: inactive
[7]
  Potency: inactive
[8]
  Potency: inactive
[9]
  Potency: inactive

## Oc1cc(O)c(Cl)cc1Cl
[1]
  Potency: inactive
[2]
  outcome: inactive
[10]
  Potency: inactive
[4]
  Potency: inactive
[5]
  Potency: inactive
[6]
  Potency: inactive
[7]
  Potency: inactive
[8]
  Potency: inactive
[9]
  Potency: inactive

## C/C=C/C=C/CCCCCCCO
[1]
  Potency: 61.1 µM (active)
[2]
  outcome: inactive
[10]
  Potency: inactive
[4]
  Potency: inactive
[5]
  Potency: inactive
[6]
  Potency: inactive
[7]
  Potency: inactive
[8]
  Potency: inactive

## CC1CN(c2cc3c(cc2F)c(=O)c(C(=O)O)cn3-c2ccc(F)cc2F)CCN1 (configuration not stated)
[1]
  Potency: inactive
[2]
  outcome: inactive
[3]
  Potency: inactive
[10]
  Potency: inactive
[4]
  Potency: inactive
[5]
  Potency: inactive
[6]
  Potency: inactive
[8]
  Potency: inactive
[9]
  Potency: inactive

## O=C(CCC1CCN(Cc2ccccc2)CC1)c1ccc2c(c1)NCCCC2
[1]
  Potency: 11.9 µM (active)
[2]
  outcome: inactive
[3]
  Potency: inactive
[4]
  Potency: inactive

## C=CCOC(=O)/C=C\C(=O)OCC=C
[1]
  Potency: inactive
[2]
  outcome: inactive
[10]
  Potency: inactive
[4]
  Potency: inactive
[5]
  Potency: inactive
[6]
  Potency: inactive
[7]
  Potency: inactive
[8]
  Potency: inactive
[9]
  Potency: inactive

## O=C1OCCN1/N=C/c1ccc([N+](=O)[O-])o1
[1]
  Potency: inactive
[2]
  outcome: inactive
[3]
  Potency: inactive
[10]
  Potency: inactive
[4]
  Potency: 0.848 µM [inconclusive] (active)
[5]
  Potency: 0.168 µM (active)
[8]
  Potency: 29.8 µM (active)

## CCC(Cc1ccccc1)(C(=O)c1ccc(N2CCOCC2)cc1)N(C)C (configuration not stated)
[1]
  Potency: inactive
[2]
  outcome: inactive
[3]
  Potency: inactive
[10]
  Potency: inactive
[4]
  Potency: 49 µM [inconclusive] (active)
[7]
  Potency: inactive
[8]
  Potency: inactive
[9]
  Potency: inactive

## O=[N+]([O-])c1cccc(S(=O)(=O)NCCNS(=O)(=O)c2cccc([N+](=O)[O-])c2)c1
[1]
  Potency: inactive
[2]
  outcome: inactive
[3]
  Potency: inactive
[10]
  Potency: inactive
[4]
  Potency: inactive
[5]
  Potency: inactive
[6]
  Potency: inactive
[7]
  Potency: inactive
[8]
  Potency: inactive
[9]
  Potency: inactive

## CC1CC(=O)NN=C1c1ccc(NCC(C)(C)NCC(O)COc2cc(Cl)ccc2C#N)cc1 (configuration not stated)
[1]
  Potency: inactive
[2]
  outcome: inactive
[10]
  Potency: inactive
[4]
  Potency: inactive
[5]
  Potency: inactive
[6]
  Potency: inactive
[7]
  Potency: inactive
[8]
  Potency: inactive
[9]
  Potency: inactive

## CC(C)C(=O)O
[1]
  Potency: inactive
[2]
  outcome: inactive
[10]
  Potency: inactive
[4]
  Potency: inactive
[6]
  Potency: inactive
[7]
  Potency: inactive
[8]
  Potency: inactive

## CCCCCCOC(=O)C(C)C
[1]
  Potency: inactive
[2]
  outcome: inactive
[10]
  Potency: inactive
[7]
  Potency: inactive
[8]
  Potency: inactive
[9]
  Potency: inactive
